{"source": "PubChem BioAssay (NCATS)", "note": "Where “and” joins values, the source holds several entries; their conditions need not be identical. Identical values can stand only once. Results filed as inconclusive are left out. Calls of active or inactive are those of the source. Calls follow the shape of the dose curve; as a rule, active = well fitted cell-killing curve with a large enough effect; inconclusive = small, poorly fitted or top-dose-only effect, or effect the other way; inactive = no such curve, though single readings can be large or run the other way. Potency is read from the fitted curve at half-maximal effect."}
{"assay": "qHTS of pediatric cancer cell lines to identify multiple opportunities for drug repurposing: Confirmatory screen for Saos-2 cells (AID 1347127); also: nearly all actives have a fitted effect of over 60% in size;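 as to activity change, negative = cytotoxic: plate controls were DMSO for no effect and bortezomib for full effect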", "conditions": "Saos-2 osteosarcoma cell viability; series mostly up to 45.9 µM; activity change, negative = cytotoxic: at the top concentration", "method_in_brief": "(§1)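 Cells (500-1,000/well) in growth media were settled 5 h at 37 degrees C, then given compounds for 48 h. Viability was read as CellTiter-Glo luminescence. Primary runs used MIPE at 11 points (0.78 nM-46 µM) and NPC at 8 points (0.59 nM-46 µM); follow-ups used 11 points.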"}
{"smiles": "CN1CCCC(n2nc(Cc3ccc(Cl)cc3)c3ccccc3c2=O)CC1", "note": "(configuration not stated)", "activity change, negative = cytotoxic": "-27.1% (inactive)"}
{"smiles": "CCC(=O)O[C@]1(C(=O)SCF)[C@H](C)C[C@H]2[C@@H]3C[C@H](F)C4=CC(=O)C=C[C@]4(C)[C@@]3(F)[C@@H](O)C[C@@]21C", "activity change, negative = cytotoxic": "-12.2% (inactive)"}
{"smiles": "S=P(N1CC1)(N1CC1)N1CC1", "activity change, negative = cytotoxic": "-11.4% (inactive)"}
{"smiles": "CC1CC2C3CCC4=CC(=O)C=C[C@]4(C)[C@@]3(F)[C@@H](O)C[C@]2(C)[C@@]1(O)C(=O)CO", "note": "(some centres not stated)", "activity change, negative = cytotoxic": "1.11% (inactive)"}
{"smiles": "Nc1nc(=S)c2[nH]cnc2[nH]1", "Potency": "7.37 µM (active) and 2.93 µM (active)"}
{"smiles": "CNCC[C@H](Oc1cccc2ccccc12)c1cccs1", "activity change, negative = cytotoxic": "-6.83% (inactive)"}
{"smiles": "Nc1nc(N)c2nc(CNc3ccc(C(=O)NC(CCC(=O)O)C(=O)O)cc3)cnc2n1", "note": "(configuration not stated)", "activity change, negative = cytotoxic": "12.9% (inactive)"}
{"smiles": "CNNCc1ccc(C(=O)NC(C)C)cc1", "activity change, negative = cytotoxic": "4.9% (inactive)"}
{"smiles": "COc1cc(NCc2ccc3nc(N)nc(N)c3c2C)cc(OC)c1OC", "Potency": "10.4 µM (active)"}
{"smiles": "CCc1c2c(nc3ccc(OC(=O)N4CCC(N5CCCCC5)CC4)cc13)-c1cc3c(c(=O)n1C2)COC(=O)[C@]3(O)CC", "Potency": "1.85 µM (active)"}
{"smiles": "CNS(=O)(=O)CCc1ccc2[nH]cc(C3CCN(C)CC3)c2c1", "outcome": "inactive"}
{"smiles": "CNC(=O)c1cc(Oc2ccc(NC(=O)Nc3ccc(Cl)c(C(F)(F)F)c3)cc2)ccn1", "activity change, negative = cytotoxic": "-22.7% (inactive)"}
{"assay": "qHTS of pediatric cancer cell lines to identify multiple opportunities for drug repurposing: Confirmatory screen for OHS-50 cells (AID 1347128);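 also: compound exposure lasted 48 h at 37 degrees C; nearly all actives have a fitted effect of over 55% in size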; as to activity change, negative = cytotoxic: % is scaled to controls: 0 for no effect and ±100 for the full control effect", "conditions": "OHS-50 osteosarcoma cells viability; series mostly up to 45.9 µM; activity change, negative = cytotoxic: at the top concentration", "method_in_brief": "as §1"}
{"smiles": "COC(=O)Nc1nc2ccc(C(=O)c3ccccc3)cc2[nH]1", "Potency": "2.93 µM (active)"}
{"smiles": "CCC(=O)O[C@]1(C(=O)SCF)[C@H](C)C[C@H]2[C@@H]3C[C@H](F)C4=CC(=O)C=C[C@]4(C)[C@@]3(F)[C@@H](O)C[C@@]21C", "activity change, negative = cytotoxic": "-3.47% (inactive)"}
{"smiles": "S=P(N1CC1)(N1CC1)N1CC1", "activity change, negative = cytotoxic": "-12.8% (inactive)"}
{"smiles": "CC1CC2C3CCC4=CC(=O)C=C[C@]4(C)[C@@]3(F)[C@@H](O)C[C@]2(C)[C@@]1(O)C(=O)CO", "note": "(some centres not stated)", "activity change, negative = cytotoxic": "-11.5% (inactive)"}
{"smiles": "CS(=O)(=O)c1ccc([C@@H](O)[C@@H](CO)NC(=O)C(Cl)Cl)cc1", "activity change, negative = cytotoxic": "4.29% (inactive)"}
{"smiles": "Nc1nc(=S)c2[nH]cnc2[nH]1", "Potency": "928 nM (active) and 414 nM (active)"}
{"smiles": "CC(=O)[C@H]1CC[C@H]2[C@@H]3CCC4=CC(=O)CC[C@]4(C)[C@H]3CC[C@]12C", "Potency": "26.1 µM (active)"}
{"smiles": "COc1cc2nc(N3CCCN(C)CC3)nc(NC3CCN(Cc4ccccc4)CC3)c2cc1OC", "Potency": "18.5 µM (active)"}
{"smiles": "Nc1nc(N)c2nc(CNc3ccc(C(=O)NC(CCC(=O)O)C(=O)O)cc3)cnc2n1", "note": "(configuration not stated)", "Potency": "0.369 µM (active)"}
{"smiles": "N=C(N)c1ccc(OCCCCCOc2ccc(C(=N)N)cc2)cc1", "activity change, negative = cytotoxic": "-15% (inactive)"}
{"smiles": "CNNCc1ccc(C(=O)NC(C)C)cc1", "activity change, negative = cytotoxic": "3.34% (inactive)"}
{"smiles": "COc1cc(NCc2ccc3nc(N)nc(N)c3c2C)cc(OC)c1OC", "Potency": "3.69 µM (active)"}
{"smiles": "CCc1c2c(nc3ccc(OC(=O)N4CCC(N5CCCCC5)CC4)cc13)-c1cc3c(c(=O)n1C2)COC(=O)[C@]3(O)CC", "Potency": "2.61 µM (active)"}
{"smiles": "CNS(=O)(=O)CCc1ccc2[nH]cc(C3CCN(C)CC3)c2c1", "activity change, negative = cytotoxic": "3.81% (inactive)"}
{"smiles": "CNC(=O)c1cc(Oc2ccc(NC(=O)Nc3ccc(Cl)c(C(F)(F)F)c3)cc2)ccn1", "Potency": "18.5 µM (active)"}
